{
  "source": "PubChem BioAssay (NCATS)",
  "note": "Results filed as inconclusive are left out. Entries that show only a call come without a potency. Active and inactive are the calls of the source. The call rests on the fitted dose curve; in most records, active means well fitted inhibition curve with a large enough effect; inconclusive means small, poorly fitted or top-dose-only effect; inactive means no such curve, though single readings can be large or run the other way. Potency means the concentration at half of the fitted maximal effect.",
  "data": [
    {"system": "Zika virus NS2B-NS3 protease (linked construct)", "experiment": "Primary screen NINDS Rhodamine qHTS for Zika virus inhibitors (AID 1347160); further: nearly all actives have a fitted effect of over 55% in size", "details": "purified NS2B-NS3 protease, Rhodamine110 substrate fluorescence; series mostly up to 33.1 µM", "procedure,_shortened": "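Enzyme (25 nM, linked NS2B-NS3) was preincubated 15 min with compound in 10 mM Tris-HCl pH 8.0, 0.01% Tween 20. Rhodamine110 substrate (1.5 microM) was then added and fluorescence read at start and after 15 min.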", "values": [
      {"smiles": "OC[C@@]1(O)CO[C@H](OC[C@H]2O[C@@H](OCCc3ccccc3)[C@H](O)[C@@H](O)[C@@H]2O)[C@@H]1O", "Potency": "inactive"},
      {"smiles": "CC1(C)C2CCC1(C)C(OC(=O)C(O)(CC(=O)O)CC(=O)O)C2", "note": "(stereo unspecified)", "Potency": "inactive"},
      {"smiles": "CC(=C\\C(C)O)/C=C(\\C)C(=O)CC1CC(CC(N)=O)CC(=O)O1", "note": "(stereo unspecified)", "Potency": "inactive"},
      {"smiles": "COC(=O)C1=CO[C@@H](O[C@@H]2O[C@H](CO)[C@@H](O)[C@H](O)[C@H]2O)[C@@H]2C(C)CC(=O)[C@]12O", "note": "(stereo partly specified)", "Potency": "inactive"},
      {"smiles": "CCC(C)/C=C(C)/C=C/C1=CC2=C(Cl)C(=O)C(C)(O)C(=O)C2(O)C(OC)O1", "note": "(stereo unspecified)", "Potency": "10 µM (active)"},
      {"smiles": "O=C(Cc1ccccc1)OC[C@H]1O[C@H](O[C@H]2O[C@H](CO)[C@@H](O)[C@H](O)[C@H]2O)[C@H](O)[C@@H](O)[C@@H]1O", "Potency": "inactive"},
      {"smiles": "O=C(O)c1cc(O[C@@H]2O[C@H](CO)[C@@H](O)[C@H](O)[C@H]2O)ccc1O", "Potency": "inactive"},
      {"smiles": "COc1ccc(CC(=O)NCc2ccccc2-c2ccccc2C(=O)NCCc2cccnc2)cc1", "Potency": "inactive"},
      {"smiles": "CNC(C)C(=O)NC(C(=O)N1CCCC1C(=O)Nc1cccc2ncccc12)C(C)C", "note": "(stereo unspecified)", "Potency": "inactive"},
      {"smiles": "CC(C)(O)/C=C/C(=O)[C@](C)(O)[C@H]1[C@H](O)C[C@@]2(C)[C@@H]3CC=C4[C@@H](C=C(O[C@@H]5O[C@H](CO)[C@@H](O)[C@H](O)[C@H]5O)C(=O)C4(C)C)[C@]3(C)C(=O)C[C@]12C", "Potency": "inactive"},
      {"smiles": "COC(=O)c1c(CC=C(C)C)c(OC2OC(CO)C(O)C(O)C2O)c2ccccc2c1OC1OC(CO)C(O)C(O)C1O", "note": "(stereo unspecified)", "Potency": "inactive"},
      {"smiles": "C[C@H]1/C=C/C=C/C=C/C=C/C=C/[C@@H](O)[C@H](C(=O)O)[C@H](O)C[C@H](O)CCC[C@H](O)C[C@H](O)C[C@H](O)[C@@H](C)C(=O)O[C@@H]1C", "Potency": "inactive"},
      {"smiles": "CCC(C)(C)C1CCc2c(sc(NC(=O)c3ccc(Br)cc3)c2C#N)C1", "note": "(stereo unspecified)", "Potency": "inactive"},
      {"smiles": "CC(NC(=O)CC(=O)O)C(=O)Nc1ccccc1C(N)=O", "note": "(stereo unspecified)", "Potency": "inactive"},
      {"smiles": "OCC1OC(Oc2cc(O)cc(/C=C/c3ccc(OC4OC(CO)C(O)C(O)C4O)cc3O)c2)C(O)C(O)C1O", "note": "(stereo unspecified)", "Potency": "inactive"},
      {"smiles": "CCCCOc1nc(N)c2c(n1)N(Cc1cccc(CN3CCCC3)c1)CC(=O)N2", "Potency": "inactive"},
      {"smiles": "C=C(CCO)C(=O)OCC1OCC(OC(=O)C(=C)CCO[C@@H]2O[C@H](COC(=O)C(=C)CCO[C@@H]3O[C@H](CO)[C@@H](O)[C@H](O)[C@H]3O)[C@@H](O)[C@H](O)[C@H]2O)C(O)C1O", "note": "(stereo partly specified)", "Potency": "inactive"},
      {"smiles": "Cc1cc(Cn2cnc3c2CC(C(=O)O)N(C(=O)C(c2ccccc2)c2ccccc2)C3)ccc1N(C)C", "note": "(stereo unspecified)", "Potency": "inactive"},
      {"smiles": "CN(C)CC(c1ccc(O)cc1)C1(O)CCCCC1", "note": "(stereo unspecified)", "Potency": "inactive"},
      {"smiles": "COc1ccc2c(c1)N1C(=O)C[C@@]34C=CC[N@+]5([O-])CC[C@H]2[C@H](CC3)[C@@]145", "Potency": "inactive"},
      {"smiles": "Nc1c(-c2ccccc2)nc(Cl)c2c(O)n[nH]c(=O)c12", "Potency": "inactive"},
      {"smiles": "C=C1C[C@]23C[C@@]1(O)CC[C@H]2[C@@]12C=C[C@H](O)[C@@](C)(C(=O)O1)[C@H]2[C@@H]3C(=O)O", "Potency": "inactive"},
      {"smiles": "C=C1CC2C3(C)C(O)CC(=O)C(C)(C)C3C(O)C(OC(C)=O)C2(C)C2C(=O)OC(C)(C(=O)OC)C(=O)C12C", "note": "(stereo unspecified)", "Potency": "inactive"},
      {"smiles": "Cc1cn(-c2cc(NC(=O)c3ccc(C)c(Nc4nccc(-c5cnccn5)n4)c3)cc(C(F)(F)F)c2)cn1", "Potency": "inactive"},
      {"smiles": "CC(CC12CCCN1C(=O)C1CCCN1C2=O)OC(N)=O", "note": "(stereo unspecified)", "Potency": "inactive"},
      {"smiles": "COC(=O)C1=CO[C@@H](O[C@@H]2O[C@H](CO[C@@H]3O[C@H](CO)[C@@H](O)[C@H](O)[C@H]3O)[C@@H](O)[C@H](O)[C@H]2O)[C@@H]2C(CO)=CC[C@H]12", "Potency": "inactive"},
      {"smiles": "C[C@@H]1O[C@@H](O[C@H]2[C@@H]3C=CO[C@@H](O[C@@H]4O[C@H](CO)[C@@H](O)[C@H](O)[C@H]4O)[C@@H]3[C@@]3(CO)O[C@@H]23)[C@H](O)[C@H](OC(=O)/C=C/c2ccc(O)cc2)[C@H]1OC(=O)/C=C/c1ccc(O)cc1", "Potency": "inactive"},
      {"smiles": "O=C(/C=C/c1ccc(O)cc1)OC[C@H]1O[C@H](O[C@@]2(CO)O[C@@H](CO)[C@H](O)[C@H]2O)[C@H](O)[C@@H](O)[C@@H]1O", "Potency": "inactive"},
      {"smiles": "O=C(O)c1ccnc(-c2cc(C(=O)NCCc3ccccc3)ccn2)c1", "Potency": "inactive"},
      {"smiles": "COc1cn(-c2ccc(-n3cccn3)cc2F)nc(-c2ccnn2-c2ccccc2)c1=O", "Potency": "inactive"},
      {"smiles": "CC1=C[C@H](O)[C@H]2C(C)(C)CCC[C@]2(C)[C@@]1(O)CO", "Potency": "inactive"}
    ]}
  ]
}
